SMILES strings stand for the structures. Screen size: about 16,000 compounds; about 5,100 (32%) were called active. Another 25% or so got no clear call; they are omitted. The call rests on the fitted dose curve; in most records, active means well fitted curve in the direction sought with a large enough effect; inconclusive means small, poorly fitted or top-dose-only effect, or effect the other way; inactive means no such curve, though single readings can be large or run the other way. Some of the results follow.
On the % scale 0 is the no-effect control and ±100 the full control effect.

For the assay, the target named is Cytochrome P450 3A4 (Homo sapiens) (UniProt P08684). Briefly: Cytochrome panel assay with activity outcomes. As to conditions: recombinant CYP, pro-luciferin dealkylation, luminescence, p450-cyp3a4; series mostly up to 57.1 µM.
Cytochrome P450 3A4 (Homo sapiens), sequence (P08684 whole entry, looked up): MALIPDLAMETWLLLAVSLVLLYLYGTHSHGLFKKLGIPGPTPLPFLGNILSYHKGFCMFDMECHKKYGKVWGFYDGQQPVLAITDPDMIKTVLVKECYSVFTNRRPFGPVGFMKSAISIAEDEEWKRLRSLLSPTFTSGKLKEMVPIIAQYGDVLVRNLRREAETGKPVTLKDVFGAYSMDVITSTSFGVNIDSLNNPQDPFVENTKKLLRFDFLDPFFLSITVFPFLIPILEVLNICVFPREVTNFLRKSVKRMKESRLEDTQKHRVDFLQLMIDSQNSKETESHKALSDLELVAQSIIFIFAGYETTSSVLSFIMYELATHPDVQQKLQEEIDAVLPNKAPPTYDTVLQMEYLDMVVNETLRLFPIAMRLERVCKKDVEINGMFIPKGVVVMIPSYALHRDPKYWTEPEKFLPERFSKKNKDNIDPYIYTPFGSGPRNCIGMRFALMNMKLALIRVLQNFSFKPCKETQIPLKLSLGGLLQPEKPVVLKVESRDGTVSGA
For the compound `Cc1ccc(C(=O)NN2CCOCC2)cc1`, the AC50 result is “inactive”.
Still for that read-out and setting: the same measure for `COc1ccccc1CNc1ccnc(-c2ccccc2OC)n1`: 15.8 µM (active); for `COc1ccccc1N1CCN(c2nc(-c3ccccc3)cc(C(F)(F)F)n2)CC1`: “inactive”; for `COc1ccccc1N1CCN(c2nc3c(C)cccn3c(=O)c2C=O)CC1`: 15.8 µM (active).
Same read-out and setting: with `COC(=O)C1=C(C)NC(C)=C(C(=O)OCCSc2ccccc2)[C@@H]1C` the figure was 10 µM (active); with `O=C(Nc1ccccc1)N1CC2(CCN(C(=O)c3cc(C(F)(F)F)cc(C(F)(F)F)c3)CC2)C1`, “inactive”.
Take `Cc1ccc(Cn2nnc3c(=O)[nH]c(C4CCN(C(=O)Cc5cccs5)CC4)nc32)cc1`: the half-maximal activity concentration (AC50) was 4.47 µM (active).
As to `FC(F)(F)c1nc2ccccc2nc1N/N=C\c1ccccc1`, the half-maximal activity concentration (AC50) is 15.8 µM (active).
In the case of `CN(C)c1ncc2nc(-c3ccccc3)c(=O)n(CCC#N)c2n1`, the AC50 result is “inactive”.
Same read-out and setting: the same measure for `COC(Cc1nnc(SC)n1-c1ccccc1)OC`: “inactive”; for `COC(=O)C1=C(C)N=C2SC(C)C(=O)N2C1/C=C/c1ccccc1` (stereo not drawn): 12.6 µM (active); for `COc1cccc(Nc2ncc(C(=O)O)c3ccccc23)c1`: “inactive”.
On the same count and under the same terms, the same measure for `O=C(O)[C@H]1CN(CCCP(=O)(O)O)CCN1`: “inactive”; for `Cc1cc(=O)[nH]c(-n2[nH]c(C)cc2=O)n1`: “inactive”.
As to `O=C(O)c1ccc(C(=O)c2ccccc2C(=O)O)cc1C(=O)O`, the activity, negative = inhibition was -0.636% [at 11.4 µM] (inactive).
For the compound `O=S(=O)(C[C@H](O)C(Cl)(Cl)Cl)NNc1ccccc1`, the activity, negative = inhibition was -15.6% [at 11.4 µM] (inactive).
In the case of `O=c1c(-c2ccccc2)nc2cnc(N3CCNCC3)nc2n1Cc1ccc(F)cc1`, the AC50 is 3.16 µM (active).
Consider `O=C(Nc1nc2ccccc2n1Cc1ccccc1)c1ccc(COc2ccccc2[N+](=O)[O-])o1`, for which the AC50 was 4.47 µM (active).
Same read-out and setting: the same measure for `COc1ccc(C(=O)N2CCC3(CC2)CN(C(=O)Nc2cccc(C#N)c2)C3)cc1`: 15.8 µM (active).
Regarding `CC(C)c1ccc(Cn2ccc3c4c(N)nc(NC5CC5)nc4ccc32)cc1`, the AC50 was 6.31 µM (active).
On the same count and under the same terms, the same measure for `O=C(CCN1C(=O)C2C3C=CC(C3)C2C1=O)NCCN1CCCc2ccccc21` (stereo not drawn): 3.98 µM (active); for `C=CCSc1nc(C)cc(/C=C\c2ccccc2)c1C#N`: 4.47 µM (active).
The same measure, in the same setting: with `CC(=O)OCC1=C(C(=O)O)N2C(=O)[C@@H](NC(=O)Cc3cccs3)[C@@H]2SC1` the entry was “inactive”.
The same measure, in the same setting: with `O=C1NCC2(CCN(CCc3ccccc3)CC2)O1` the entry was “inactive”; with `COC(=O)[C@@]1(Cc2ccccc2)[C@H]2c3cc(C(=O)N4CCCC4)n(Cc4ccc(C(F)(F)F)nc4)c3C[C@H]2CN1C(=O)c1ccccc1`, 3.16 µM (active); with `CO[C@H]1C=CO[C@]2(C)Oc3c(C)c(O)c4c(O)c(c5c(c4c3C2=O)NC2(CCN(CC(C)C)CC2)N=5)=NC(=O)C(C)=CC=C[C@@H](C)[C@@H](O)[C@@H](C)[C@@H](O)[C@@H](C)[C@@H](OC(C)=O)[C@@H]1C`, “inactive”.
As for `O=[N+]([O-])c1ccc(N2CCOCC2)nc1`, the activity, negative = inhibition was -4.02% [at 2.29 µM] (inactive).
Turning to `CCCn1nc(Oc2nc(NCC)nc(NCC)n2)ccc1=O`, the AC50 result was “inactive”.
On to `COc1ccc2nc(SCC(=O)c3ccco3)[nH]c2c1`, for which the AC50 is 11.2 µM (active).
Same read-out and setting: with `O=C(NCCCN1CCc2ccccc2C1)Nc1ccc(Cl)cc1` the entry was “inactive”; with `Cc1nn(Cc2ccccc2Cl)c(C)c1NC(=O)CCCn1nc(C)c([N+](=O)[O-])c1C`, 2.51 µM (active).
Turning to `CCCCC(=O)Nc1nnc(SCC(=O)NC2CCCC2)s1`, the activity, negative = inhibition is -12.4% [at 2.29 µM] (inactive).
As for `Cc1noc(C)c1C(=O)OCC(=O)NC(c1ccccc1)c1ccccc1`, the activity, negative = inhibition is -8.57% [at 2.29 µM] (inactive).
On to `Clc1ccc(Cn2c(-c3cccnc3Cl)nc3ccccc32)c(Cl)c1`, for which the activity, negative = inhibition is -20.9% [at 2.29 µM] (inactive).
In the case of `COc1ccc(C=NC(CO)C(O)c2ccc([N+](=O)[O-])cc2)cc1` (stereo not drawn), the AC50 is 10 µM (active).
In the case of `O=c1/c(=C\c2ccc(O)cc2)sc2n1C(c1ccccc1)C(c1ccccc1)=NN=2` (stereo not drawn), the activity, negative = inhibition was 20.5% [at 0.457 µM] (inactive).
With `CC(=O)Nc1nc2ccccc2n1Cc1ccccc1`, the AC50 entry was “inactive”.
Consider `CC1(C)[C@@H]2CC[C@]1(CC(=O)O)[C@H](Cl)C2`, for which the activity, negative = inhibition was -12.3% [at 11.4 µM] (inactive).
On to `CC(C)=CCC/C(C)=C/CO/N=C1/[C@H]2O[C@@H]2[C@@H](O)[C@H]2[C@H]1CCn1c(=O)n(-c3ccccc3)c(=O)n12`, for which the activity, negative = inhibition was -17.8% [at 11.4 µM] (inactive).
Take `CSc1cc(C)nc(NC(C)=O)n1`: the AC50 entry was “inactive”.
With `C=CCOc1c(Br)cc(CNc2ccc(NC(=O)C(C)C)c(OC)c2)cc1OC`, the AC50 was 3.55 µM (active).
Still for that read-out and setting: the same measure for `CC(=O)Nc1ccc(NC(=O)CC2Nc3cccc4cccc(c34)NC2=O)cc1` (stereo not drawn): 10 µM (active); for `Cc1ccc(CS(=O)(=O)CCC(=O)NCCCN2CCCC2=O)cc1`: “inactive”.
With `O=C(Nc1c2c(nn1-c1ccc(F)cc1)CS(=O)(=O)C2)C12CC3CC(CC(C3)C1)C2`, the AC50 was 8.91 µM (active).
For `Cc1nc(NS(=O)(=O)c2ccc(Br)cc2)c2c3c(sc2n1)CCC3`, the concentration at half-maximal activity (AC50) was 11.2 µM (active).
As for `Cc1ccccc1-c1cc(C(=O)n2cccn2)c2cc(Cl)ccc2n1`, the AC50 entry is “inactive”.
Consider `CCC(=O)Nc1cccc(-c2nnc(-c3cccc(NC(=O)CC)c3)o2)c1`, for which the AC50 is 14.1 µM (active).
For the compound `COC(=O)[C@@]1(Cc2ccc(OC)cc2)[C@H]2c3cc(C(=O)N(C)C)[nH]c3C[C@H]2CN1C(=O)c1ccccc1`, the half-maximal activity concentration (AC50) was 1.58 µM (active).
On to `Cc1cccc2nc(C(F)(F)F)nc(=O)n12`, for which the activity, negative = inhibition is 0.743% [at 2.29 µM] (inactive).
With `COc1ccc(C(=O)[C@H](Br)[C@H](Br)C(=O)O)cc1`, the activity, negative = inhibition was 3.56% [at 11.4 µM] (inactive).
With `c1cncc(-c2cncnc2NC2CCNCC2)c1`, the AC50 entry was “inactive”.
Consider `COc1ccc(CNC(=O)C(c2ccc(C)cc2)N(Cc2cccs2)C(=O)c2ccc3c(c2)OCCO3)cc1` (stereo not drawn), for which the AC50 was 1 µM (active).
On the same count and under the same terms, the same measure for `CCC(=O)N1CCN(C(=O)c2ccccc2)CC1`: “inactive”; for `CC(=O)OCc1c(C(F)(F)F)nn(C)c1Sc1ccccc1`: “inactive”.
Turning to `CC(=O)O[C@@H](C)C[N+](C)(C)C`, the AC50 entry is “inactive”.
The same measure, in the same setting: with `O=c1c(-c2nnc(SCc3ccc(Cl)cc3Cl)o2)cccn1Cc1ccccc1` the figure was 22.4 µM (active).
Consider `CCN1CCN(c2nc3c(c(=O)[nH]c(=O)n3C)n2CCCSc2ncccn2)CC1`, for which the AC50 result was “inactive”.
On to `CC(C)(C)c1ccc(OCC(=O)O)c(Cl)c1`, for which the activity, negative = inhibition was -2.41% [at 11.4 µM] (inactive).
As to `C[C@@H](C(=O)Nc1ccc2ccccc2c1)[C@@H]1C[C@@]1(C)[C@@H](NC(=O)c1cnccn1)c1ccccc1`, the AC50 is 1 µM (active).
On the same count and under the same terms, the same measure for `NS(=O)(=O)c1cc2c(cc1Cl)NC(CSCc1ccccc1)=NS2(=O)=O`: 12.6 µM (active).
Turning to `O=C(Nc1cc(C(F)(F)F)ccc1-n1cncn1)c1ccc(Br)cc1`, the activity, negative = inhibition was -10.9% [at 2.29 µM] (inactive).
Same read-out and setting: with `Cc1scc2c1N(C(=O)CN1CCN(C)CC1)c1ccccc1NC2=O` the figure was -13.5% [at 25.6 µM] (inactive).
Regarding `COc1cccc(Cn2c(=O)cnc3cnc(Oc4cccc(Cl)c4)nc32)c1`, the AC50 was 5.01 µM (active).
On the same count and under the same terms, with `CCCC(O)(CCC)C(=O)NN1CCCCC1` the entry was “inactive”; with `C[C@@H]1CCC[C@H](C)N1`, “inactive”.
Take `O=S(=O)(O)c1cc(O)c2c(N=Cc3ccccc3O)cc(S(=O)(=O)O)cc2c1`: the activity, negative = inhibition was 0.658% [at 11.4 µM] (inactive).
In the case of `Cn1cc(C(=O)c2ccc(Cl)cc2Cl)cc1C(=O)O`, the AC50 result was “inactive”.
Same read-out and setting: the same measure for `COCCSc1nnc(NC(=O)C(C)(C)C)s1`: “inactive”.
As for `O=c1cc(-c2ccccc2)oc2cc(O)c(O)c(O)c12`, the AC50 was 31.6 µM (active).
On the same count and under the same terms, the same measure for `O=C(C1CCN(S(=O)(=O)c2cccc3nsnc23)CC1)N1CCCc2ccccc21`: 14.1 µM (active); for `O=C(OCCN1CCCCC1)c1c[nH]c2ccccc12`: “inactive”.
Consider `CC1CSc2nc3sc4c(c3c(=O)n21)CCCC4` (stereo not drawn), for which the AC50 is 12.6 µM (active).
On to `Cc1cc(NC(=O)c2ccc(S(=O)(=O)N(C)C)cc2)n(-c2ccccn2)n1`, for which the AC50 result is “inactive”.
Regarding `O=C(/C=C\c1ccccc1)c1ccccc1O`, the activity, negative = inhibition is -15.8% [at 11.4 µM] (inactive).
With `NS(=O)(=O)c1cc(Cl)c(Cl)c(S(N)(=O)=O)c1`, the AC50 entry was “inactive”.
As to `CC(C)NC(=O)N1CC2(CCN(C(=O)c3cc(C(F)(F)F)cc(C(F)(F)F)c3)CC2)C1`, the AC50 entry was “inactive”.
Same read-out and setting: with `C[N+](C)([O-])CCC=C1c2ccccc2CCc2ccccc21` the figure was 1.26 µM (active); with `O=C(Nc1ccc(Cl)cc1C(F)(F)F)c1ccc(Cl)cc1`, “inactive”.
In the case of `COc1ccccc1NC(=O)CN1CCN(C2c3ccccc3-c3ccccc32)CC1`, the AC50 was 12.6 µM (active).
Regarding `Cc1ccc(C(=O)c2cn(-c3ccc(F)c(Cl)c3)nn2)cc1`, the AC50 result is “inactive”.
For the compound `O=C(Nc1cccc(F)c1)Nc1ccccn1`, the AC50 entry is “inactive”.
Consider `CC[C@H](CN(C)C)C(=O)c1ccco1`, for which the activity, negative = inhibition was -7.24% [at 11.4 µM] (inactive).
Consider `O=C(O)Cc1sc(-c2ccc(Cl)cc2)nc1-c1ccccc1`, for which the AC50 result was “inactive”.
Still for that read-out and setting: with `S=C(NCCSCc1ccc(Cl)cc1Cl)Nc1ccccc1` the figure was 7.94 µM (active).
Consider `O=C1[C@@H]2[C@H]3[C@H](O)[C@H](O)C/C(=N/OCc4ccccc4)[C@@H]3CC[C@H]2C(=O)N1c1ccc(F)cc1F`, for which the activity, negative = inhibition was -19.6% [at 11.4 µM] (inactive).
In the case of `Cc1cc2nnc(SCCCCN3C(=O)c4ccccc4C3=O)n2c2ccccc12`, the AC50 was 6.31 µM (active).
Consider `O=C(Cc1ccccc1)NC(=S)Nc1cc(C(F)(F)F)ccc1Cl`, for which the activity, negative = inhibition was -7.93% [at 2.29 µM] (inactive).
As to `Cc1cccc(NC(=O)CCCN2C(=O)c3cccc4cccc(c34)C2=O)c1`, the AC50 was 2.24 µM (active).
As to `O=C1C=C(c2cccs2)CC(c2cccs2)C1n1cnc([N+](=O)[O-])c1` (stereo not drawn), the AC50 entry was “inactive”.
As for `O=C(c1ccco1)N1CCC[C@@]2(CCN(c3ccncc3)C2)C1`, the AC50 was 1.26 µM (active).
`N#CC1(Nc2ccc(-c3ccc(NC4(C#N)CCCC4)cc3)cc2)CCCC1`: the activity, negative = inhibition was -20.9% [at 11.4 µM] (inactive).
As to `Cc1ccc(Sc2nc(-c3ccccc3)ccc2C#N)cc1`, the AC50 was 20 µM (active).
In the case of `COc1cc(=O)n(C)c2c(OC[C@@H](O)C(C)(C)O)cccc12`, the AC50 result is “inactive”.
Same read-out and setting: the same measure for `O=C(O)[C@H]1CCCN(CCC=C(c2ccccc2)c2ccccc2)C1`: “inactive”.
Regarding `O=C(O)Cc1ccc2c(c1)N(S(=O)(=O)c1cccc(C(F)(F)F)c1)CC(C(=O)O)O2` (stereo not drawn), the activity, negative = inhibition is -7.46% [at 2.29 µM] (inactive).
For the compound `COc1cccc(-c2cc(NCc3cccs3)ncn2)c1`, the AC50 is 7.94 µM (active).
Same read-out and setting: the same measure for `CN1CCN(c2ncnc3ccc(-c4ccc5c(c4)OCO5)cc23)CC1`: 7.94 µM (active); for `CN(C)c1ccc(-c2nc(NCCc3cnc[nH]3)c3ccccc3n2)cc1`: 2.51 µM (active).

The term AC50 denotes the concentration at which the activity in the assay is half-maximal.

The record behind these values is PubChem BioAssay AID1851 (National Center for Advancing Translational Sciences (NCATS), 2009).
